Only some compounds are listed: those with a hit (about 3.1% of all), similar ones and a draw of the others.
p53null 32C tox: selectivity test: cytotoxicity in p53 null cells, permissive temperature; H1299-neo p53 null cells, ATP luminescence, 24 h, 32C; Potency, µM (highest dose often 46.1 µM), for inactives: at the highest dose activity change, negative = cytotoxicity, most hits filed as cytotoxic; hit rate 0.62% among 55,000;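 note: 0% = DMSO only and -100% = full killing by 100 µM tamoxifen; nearly all actives have a fitted effect of over 55% in size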
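We seeded p53-null H1299-neo cells, incubated them overnight at 37C, and added compounds across a range up to 46 uM. After 24 hours at 32C, ATP reagent was applied for 20 min at room temperature and luminescence recorded.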
S16 viability: cytotoxicity in S16 Pmp22-F2sN Schwann cells. S16 Pmp22-F2sN Schwann cells viability, CellTiter-Glo, 24 h. Potency, µM (doses to about 57.5 µM), for the others: at the top dose activity change, negative = cytotoxicity, most hits filed as cytotoxic. hit rate 0.48% among 43,000; note: nearly all actives have a fitted effect of over 65% in size
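Viability was measured by CellTiter-Glo luminescence (15 min, room temperature). This followed 24 h at 37 °C of compound exposure (23 nL pin transfer) in S16 Pmp22-F2sN Schwann cells, 500-1,000 per well.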
p53null 39C kill: selectivity test: cytotoxicity in p53 null cells, nonpermissive temperature | H1299 p53-null (neo) cells, 39C, ATPlite viability, 24 h | Potency, µM (titrated, usually from 46.1 µM), for the others: at the highest dose activity, negative = cell killing, actives largely listed as cytotoxic | hit rate 0.97% among 55,000 | AID 904;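 note: 0% = DMSO only and -100% = full killing by 100 µM tamoxifen; nearly all actives have a fitted effect of over 50% in size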
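Concentration-response (up to 46 uM) was run for 24 h at the nonpermissive 39C on H1299-p53A138V or H1299-neo cells. ATP content was measured with ATPlite luminescence. AC50 values were Hill-modeled after normalizing between DMSO and 100 uM tamoxifen killing.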
PMP22 txn prim: modulators of PMP22 gene transcription in S16 Schwann cells | hit rate 2% among 43,000 | Potency, µM (highest dose often 57.5 µM), for inactives: at the highest dose activity change, negative = inhibition, actives largely listed as inhibitors | S16 Pmp22-F2sN Schwann cells (luciferase reporters placed in the Pmp22 gene), FLuc/NLuc coincidence luminescence, 24 h; active = clear falling dose curves in both reporters; inconclusive = both reporters move, but less clearly or upward; inactive = either reporter flat; the % is the NLuc reporter signal
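Schwann cells carrying the coincidence reporter were exposed to library compounds for 24 h at 37C, then lysed and read for FLuc and, after quenching, NLuc luminescence on a CCD imager.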
OvCa metastasis: inhibitors of ovarian cancer cell adhesion and invasion in omental model. SKOV3ip1-GFP adhesion/invasion on 3D omental model, fluorescence. Potency, µM (series often up to 45.8 µM), for inactives: at the highest dose activity change, negative = inhibition, usual class: inhibitors. hit rate 0.1% among 46,000;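 note: plate controls were DMSO wells for no effect and tomatine positive control wells for full effect; nearly all actives have a fitted effect of over 65% in size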
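A 3D layer of primary human omental fibroblasts, mesothelial cells, fibronectin and collagen I, grown 48 hr, received SKOV3ip1-GFP cells in serum-free medium plus compounds at 0.36-46 umol/L. After 2 hr RT and 16 hr 37 C, fixed adherent GFP cells were counted; normalized to DMSO and tomatine.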
pS6 MEF inh: inhibitors of mTORC1 signaling in Tsc2-/- p53-/- MEF cells. Potency, µM (series often up to 38.3 µM), for the others: top-dose activity change, negative = inhibition, usual class: inhibitors. Tsc2-/- p53-/- MEF, phospho-rpS6 immunofluorescence/PI, 24 h. AID 493208. hit rate 0.78% among 44,000;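 note: plate controls were DMSO for no effect and rapamycin for full effect; nearly all actives have a fitted effect of over 50% in size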
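Compounds act on Tsc2-/-, p53-/- fibroblasts carrying an empty vector for 24 h before fixation and dual staining for phospho-S6 and DNA (propidium iodide). Values are percentages of cells above a rapamycin-defined pS6/PI threshold.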
* hit, by the source's call; i = inactive; u = inconclusive; x = no result shown. Unless noted, calls come from the whole dose curve; as a rule, active = well fitted curve in the direction sought with a large enough effect; inconclusive = small, poorly fitted or top-dose-only effect, or another doubt; inactive = no such curve, though single readings can be large; an effect the other way counts as inactive or inconclusive. Unless noted, % is set by controls: 0 for no effect and ±100 for the full control effect; potency is the fitted concentration of half-maximal effect.

SMILES | p53null 32C tox | S16 viability | p53null 39C kill | PMP22 txn prim | OvCa metastasis | pS6 MEF inh
CCN1CCOC(=O)C1CC(=O)Nc1ccc(C)c(Cl)c1 (stereo unspecified) | x | u | x | u | i | u
Cc1ccccc1CN1C(=O)C(O)(CC(=O)c2ccccc2)c2cc(Cl)ccc21 (stereo unspecified) | 38.0% | u | 16.5% | u | u | 11.7µM*
COc1ccc(C(=O)Nc2cc3cc(Cl)ccc3oc2=O)cc1OC | 18.4% | 0.7% | -9.8% | -18.1% | -16.2% | 0.2%
COc1cc(Cl)c(NS(=O)(=O)c2ccc(-c3cnc(C4CC4)o3)cc2)c(OC)c1 | -4.6% | 1.26µM* | u | 2.99µM* | 5.7% | -29.3%
Cc1ccn2c(Nc3ccccc3C)c(-c3ccc(N4CCOCC4)cc3)nc2c1 | 22.0% | -7.4% | 7.2% | -21.2% | -8.3% | -1.0%
CC=CC(=O)N(CC)c1ccccc1C | x | x | x | x | 5.4% | x
CC(=O)Nc1nc(C)c(-c2ccc(Cl)c(S(=O)(=O)NCCO)c2)s1 | x | x | x | x | -13.1% | x
Cc1cccc(-n2ncc3c(NC4CCCCC4)ncnc32)c1 | -25.1% | x | 0.0% | x | x | x
CCCN1CCN(c2ncnc3sc(C(=O)Nc4c(C)cc(C)cc4C)c(C)c23)CC1 | 15.3% | 25.1µM* | -8.1% | u | 81.1% | 10.8%
CC(=O)c1ccc(NS(=O)(=O)c2cc(-c3cnc(C4CC4)o3)ccc2C)cc1 | -0.9% | u | 11.7% | u | i | -19.5%
COc1ccc(Cl)cc1NC(=O)c1cc2c(=O)n3ccccc3nc2s1 | -19.7% | -14.2% | 12.6µM* | -20.0% | i | -12.5%
CCc1ccc(-c2nc(CN3CCC(C(=O)NCCc4ccc(C)cc4)CC3)c(C)o2)cc1 | -3.3% | 21.0% | 8.1% | u | 9.1% | -8.4%
O=C(Cc1ccccc1)Nc1sc2c(c1C(=O)Nc1ccccc1)CCCCC2 | -7.4% | -12.3% | -18.1% | u | 0.7% | u
CCOc1ccc(-n2nc3ccc(NC(=O)c4ccc(-c5cccc(Cl)c5)o4)cc3n2)cc1 | -29.5% | u | u | u | 15.0% | 11.7µM*
Cc1ccc(CN2c3ccccc3-c3nc(SCC(=O)NCCc4ccccc4)ncc3S2(=O)=O)cc1 | -0.8% | 2.2% | -10.6% | 2.8% | -9.5% | 6.3%
COc1ccc(F)c(F)c1C(=O)c1cnc(NC2CCN(S(C)(=O)=O)CC2)nc1N | x | x | x | x | 48.5% | x
CCN(CCCNC(=O)c1cc2c(=O)[nH]c3ccc(C)cc3c2s1)Cc1ccccc1 | u | u | u | u | u | 18.5µM*
Cn1c(=O)c2cc(C(=O)NCCCN3CCN(c4cccc(Cl)c4)CC3)sc2c2ccccc21 | -6.2% | -1.2% | u | -28.2% | 1.2% | -0.9%
Cc1cccc(N=C/C(C(=O)C(F)(F)F)=C(\O)c2ccco2)c1 | 5.5% | x | x | x | x | x
COc1cc2c(cc1-c1c(C)noc1C)ncc1[nH]c(=O)n([C@H](C)c3ccccn3)c12 | x | x | x | x | 54.2% | x
Cc1cccc(NS(=O)(=O)c2ccc3[nH]c4c(c3c2)CCCCCC4)c1 | 65.0% | u | -9.2% | u | -12.7% | 13.1µM*
CCC(C)S(=O)(=O)c1oc(-c2ccc(F)cc2)nc1S(=O)(=O)c1ccc(F)cc1 (stereo unspecified) | 25.1µM* | 6.31µM* | -17.5% | 2.53µM* | 3.55µM* | 0.826µM*
Cc1ccc(C)c(N2CCN(CCCNC(=O)c3cnn(-c4ccc(F)cc4)c3C3CCN(C(=O)OC(C)(C)C)CC3)CC2)c1 | 22.1% | u | 25.1µM* | u | -15.1% | u
COCc1nn2cc(-c3ccc(C)cc3)nc2s1 | 10µM* | -9.1% | 10µM* | u | 6.6% | -11.4%
Cc1ccc(-c2nc3ccccc3[nH]2)cc1NC(=O)COc1ccccc1[N+](=O)[O-] | u | -29.3% | u | u | u | 2.33µM*
SMILES | p53null 32C tox | S16 viability | p53null 39C kill | PMP22 txn prim | OvCa metastasis | pS6 MEF inh
CCc1cccc(CC)c1NC(=O)N1Cc2[nH]nc(NC(=O)c3ccc(N4CCN(C)CC4)cc3)c2C1 | x | x | x | x | -40.2% | x
O=C1CC(c2nc3ccccc3n2CCCCOc2ccccc2)CN1c1ccccc1Cl (stereo unspecified) | u | -24.2% | 12.6µM* | u | i | -1.9%
O=C(Nc1cccc(NC(=O)c2ccccc2F)c1)c1ccccc1 | -3.6% | u | 20.1% | 0.1% | -3.9% | 11.8%
COC(=O)c1c(SCC(=O)Nc2cccc(C(F)(F)F)c2)[nH]c2ccccc2c1=O | u | u | 3.16µM* | -61.4% | i | -0.9%
Cc1ccc(C)c(CN2C(=O)C(=O)c3ccccc32)c1 | 0.9% | u | -7.7% | u | 1.1% | 2.93µM*
CCCCN(CCCNC(=O)c1cc(Nc2ccc(OC)cc2OC)nc2ccccc12)Cc1ccccc1 | 16.0% | -21.8% | u | u | i | -21.3%
CCC1(C)CC(=O)c2c(ccc3oc(C(=O)NCc4ccccc4)c(C)c23)O1 (stereo unspecified) | 9.1% | u | 12.0% | u | -7.3% | u
COc1ccc(/C=N/Nc2nncc3ccccc23)cc1 | 4.47µM* | x | x | x | x | x
Cc1ccccc1Cn1c(CN2CCC(C(=O)NCCN(C)C)CC2)cc2ccccc21 | -5.8% | u | 3.2% | u | u | 7.36µM*
CC(C)c1ccc(S(=O)(=O)/N=C2/C=C(Sc3ncn[nH]3)C(=O)c3ccccc32)cc1 | 6.31µM* | x | x | x | x | x
O=S(=O)(c1ccc(Cl)cc1)c1nnn2c1nc(NCc1ccccc1)c1sccc12 | -8.1% | 21.8% | u | u | -3.2% | -10.7%
